Data as given in PubChem BioAssay (NCATS).
Results filed as inconclusive are left out. Calls of active or inactive are those of the source. Calls follow the shape of the dose curve; as a rule, active = well fitted curve in the direction sought with a large enough effect; inconclusive = small, poorly fitted or top-dose-only effect, or another doubt; inactive = no such curve, though single readings can be large; an effect the other way counts as inactive or inconclusive.

Experiments:
[1] = Quantitative High-Throughput drug screen in 47 multiple myeloma cell lines against the NCATS MIPE library collection: KMS26_JCRB cell viability assay (AID 1918975); also: nearly all actives have a fitted effect of over 45% in size
Procedure, shortened: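 Viability readout: CellTiter-Glo luminescence following 5 min room-temperature incubation with reagent. Prior exposure: 48 h, 37C, humidified 5% CO2, 500 cells per well.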

[2] = Quantitative High-Throughput drug screen in 47 multiple myeloma cell lines against the NCATS MIPE library collection: MM1R_ATCC cell viability assay (AID 1918981); also: nearly all actives have a fitted effect of over 35% in size
Procedure, shortened: (§1)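 ATP-based CellTiter-Glo luminescence after 48 h drug exposure (37 °C, 5% CO2) of 500 myeloma cells per well. DMSO-only wells set 100% viability, media-only wells 0%; MIPE 4.0 library added by pin tool.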

[3] = Quantitative High-Throughput drug screen in 47 multiple myeloma cell lines against the NCATS MIPE library collection: OCIMY5_PLB cell viability assay (AID 1918988); also: nearly all actives have a fitted effect of over 65% in size
Procedure, shortened: as §1

[4] = Quantitative High-Throughput drug screen in 47 multiple myeloma cell lines against the NCATS MIPE library collection: OPM1_PLB cell viability assay (AID 1918989); also: nearly all actives have a fitted effect of over 40% in size
Procedure, shortened: as §1

[5] = Quantitative High-Throughput drug screen in 47 multiple myeloma cell lines against the NCATS MIPE library collection: U266_ATCC cell viability assay (AID 1919864); also: nearly all actives have a fitted effect of over 35% in size
Procedure, shortened: as §1

[6] = Quantitative High-Throughput drug screen in 47 multiple myeloma cell lines against the NCATS MIPE library collection: XG1_PLB cell viability assay (AID 1919866); also: nearly all actives have a fitted effect of over 35% in size
Procedure, shortened: as §1

[7] = Quantitative High-Throughput drug screen in 47 multiple myeloma cell lines against the NCATS MIPE library collection: VP6_DJ cell viability assay (AID 1919867); also: nearly all actives have a fitted effect of over 40% in size
Procedure, shortened: as §1

[8] = Quantitative High-Throughput drug screen in 47 multiple myeloma cell lines against the NCATS MIPE library collection: MMM1_PLB cell viability assay (AID 1918976); also: nearly all actives have a fitted effect of over 35% in size
Procedure, shortened: as §1

[9] = Quantitative High-Throughput drug screen in 47 multiple myeloma cell lines against the NCATS MIPE library collection: MOLP8_DSMZ cell viability assay (AID 1918977); also: nearly all actives have a fitted effect of over 45% in size
Procedure, shortened: as §1

[10] = Quantitative High-Throughput drug screen in 47 multiple myeloma cell lines against the NCATS MIPE library collection: OCIMY1_PLB cell viability assay (AID 1918979); also: nearly all actives have a fitted effect of over 35% in size
Procedure, shortened: as §1

[11] = Quantitative High-Throughput drug screen in 47 multiple myeloma cell lines against the NCATS MIPE library collection: LP1_DSMZ cell viability assay (AID 1918982); also: nearly all actives have a fitted effect of over 35% in size
Procedure, shortened: as §1

[12] = Quantitative High-Throughput drug screen in 47 multiple myeloma cell lines against the NCATS MIPE library collection: L363_DSMZ cell viability assay (AID 1918984); also: nearly all actives have a fitted effect of over 40% in size
Procedure, shortened: as §1

[13] = Quantitative High-Throughput drug screen in 47 multiple myeloma cell lines against the NCATS MIPE library collection: XG6_PLB cell viability assay (AID 1919865); also: nearly all actives have a fitted effect of over 40% in size
Procedure, shortened: as §1

[14] = Quantitative High-Throughput drug screen in 47 multiple myeloma cell lines against the NCATS MIPE library collection: NCIH929_DSMZ cell viability assay (AID 1918978); also: nearly all actives have a fitted effect of over 35% in size
Procedure, shortened: as §1

[15] = Quantitative High-Throughput drug screen in 47 multiple myeloma cell lines against the NCATS MIPE library collection: SKMM1_PLB cell viability assay (AID 1919863); conditions: SKMM1 myeloma viability, CellTiter-Glo ATP, 48 h; viability: active compounds read low; also: nearly all actives have a fitted effect of over 35% in size
Procedure, shortened: as §1

[16] = Quantitative High-Throughput drug screen in 47 multiple myeloma cell lines against the NCATS MIPE library collection: MM1S_ATCC cell viability assay (AID 1918980); also: nearly all actives have a fitted effect of over 45% in size
Procedure, shortened: as §1

[17] = Quantitative High-Throughput drug screen in 47 multiple myeloma cell lines against the NCATS MIPE library collection: KMS34_JCRB cell viability assay (AID 1918985); also: nearly all actives have a fitted effect of over 40% in size
Procedure, shortened: as §1

[18] = Quantitative High-Throughput drug screen in 47 multiple myeloma cell lines against the NCATS MIPE library collection: KMS28PE_JCRB cell viability assay (AID 1918983); also: nearly all actives have a fitted effect of over 35% in size
Procedure, shortened: as §1

[19] = Quantitative High-Throughput drug screen in 47 multiple myeloma cell lines against the NCATS MIPE library collection: OCIMY7_PLB cell viability assay (AID 1918987); conditions: OCI-MY7 myeloma viability, CellTiter-Glo ATP, 48 h; viability (% of DMSO): at 45.8 µM (top of the series); also: nearly all actives have a fitted effect of over 65% in size
Procedure, shortened: as §1
Potency is read from the fitted curve at half-maximal effect.

Nc1nc(F)nc2c1ncn2[C@@H]1O[C@H](COP(=O)(O)O)[C@@H](O)[C@H]1O
inactive: Potency [1] | Potency [4] | Potency [7]
active: Potency [2] 18.7 µM | Potency [3] 23.5 µM | Potency [5] 0.526 µM | Potency [6] 29.6 µM

O=C(Nc1cccc(Br)c1)c1cccc(S(=O)(=O)N2CCCCCC2)c1
active: Potency [8] 18.7 µM | Potency [10] 14.8 µM | Potency [2] 18.7 µM | Potency [11] 10.5 µM | Potency [12] 13.2 µM | Potency [3] 18.7 µM | Potency [4] 18.7 µM | Potency [13] 14.8 µM | Potency [6] 16.6 µM | Potency [7] 16.6 µM
inactive: Potency [9]

COc1cc(O)c2c(c1)C(=O)c1cc(C)cc(O)c1C2=O
inactive: Potency [1] | Potency [14] | Potency [10] | Potency [11] | Potency [12] | viability [15] 131% | Potency [13] | Potency [6]

O=C(O)c1ccc(-c2cc3cccnc3c(-c3ccc4nonc4c3)n2)cc1
active: Potency [8] 26.4 µM | Potency [9] 26.4 µM | Potency [14] 26.4 µM | Potency [16] 23.5 µM | Potency [17] 14.8 µM | Potency [4] 20.9 µM | Potency [15] 20.9 µM | Potency [5] 20.9 µM | Potency [13] 20.9 µM | Potency [6] 20.9 µM

O=c1ccn([C@@H]2O[C@H](CO)[C@H](O)[C@H]2O)c(=O)[nH]1
active: Potency [8] 8.33 µM | Potency [14] 7.43 µM | Potency [16] 23.5 µM | Potency [11] 14.8 µM
inactive: Potency [10] | Potency [2] | Potency [4] | Potency [13] | Potency [6]

N#CC(=C(N)Sc1ccccc1N)C(C#N)=C(N)Sc1ccccc1N
inactive: Potency [10]
active: Potency [1] 1.32 µM | Potency [14] 14.8 µM | Potency [2] 1.18 µM | Potency [12] 10.5 µM | Potency [4] 20.9 µM | Potency [15] 1.32 µM | Potency [5] 5.26 µM | Potency [13] 14.8 µM | Potency [6] 9.35 µM | Potency [7] 20.9 µM

CC(=Cc1ccccc1)C=C1SC(=S)N(CC(=O)O)C1=O
inactive: Potency [1] | Potency [10] | Potency [16] | Potency [2] | Potency [11] | Potency [18] | Potency [17] | Potency [4] | viability [15] 123% | Potency [5] | Potency [13] | Potency [6]

O=C1Nc2ccc(Cl)cc2C(C#CC2CC2)(C(F)(F)F)O1 (stereo not given)
active: Potency [1] 23.5 µM | Potency [16] 20.9 µM | Potency [3] 16.6 µM | Potency [4] 20.9 µM | Potency [5] 23.5 µM | Potency [6] 16.6 µM | Potency [7] 16.6 µM

Cc1ccc(Nc2cc(-c3cccc(N4C(=O)c5ccccc5C4=O)c3)ncn2)cc1NS(C)(=O)=O
inactive: Potency [10]
active: Potency [8] 20.9 µM | Potency [9] 20.9 µM | Potency [16] 20.9 µM | Potency [2] 23.5 µM | Potency [11] 26.4 µM | Potency [12] 18.7 µM | Potency [3] 20.9 µM | Potency [4] 23.5 µM | Potency [5] 23.5 µM | Potency [13] 8.33 µM | Potency [6] 18.7 µM

O=C(CCN1CCN(C(=O)OCc2cc(Cl)cc(Cl)c2)CC1)c1ccc2[nH]c(=O)oc2c1
active: Potency [8] 10.5 µM | Potency [16] 13.2 µM | Potency [2] 18.7 µM
inactive: Potency [9] | Potency [14] | Potency [10] | Potency [17] | Potency [4] | viability [15] 136% | Potency [5] | Potency [13] | Potency [7]

CC(C(=O)O)c1ccc(-c2ccccc2)c(F)c1 (stereo not given)
active: Potency [8] 1.87 µM | Potency [14] 16.6 µM | Potency [16] 26.4 µM | Potency [5] 20.9 µM | Potency [13] 20.9 µM | Potency [6] 9.35 µM
inactive: Potency [9] | Potency [10] | Potency [2] | Potency [11] | Potency [18] | Potency [17] | Potency [4] | viability [15] 102%

CC(C)C(=O)Nc1ncc(-c2cc(C(F)F)nn2-c2c(Cl)cccc2Cl)s1
active: Potency [1] 18.7 µM | Potency [18] 20.9 µM | Potency [12] 8.33 µM | Potency [19] 16.6 µM | Potency [3] 18.7 µM | Potency [4] 20.9 µM | Potency [15] 16.6 µM | Potency [6] 10.5 µM | Potency [7] 18.7 µM

COc1ccc(Cc2ccc(NC(N)=O)cc2)cc1-c1cccc(Cl)c1
active: Potency [14] 16.6 µM | Potency [5] 8.33 µM
inactive: Potency [1] | Potency [10] | Potency [18] | Potency [17] | Potency [4] | Potency [6]

CCOC(CN1C(=O)[C@](CC(=O)Nc2ccc(C)cc2)(NC(=O)Nc2ccc(C)cc2)c2ccccc21)OCC
inactive: Potency [9] | Potency [11] | viability [15] 93.3%
active: Potency [8] 23.5 µM | Potency [3] 26.4 µM | Potency [7] 26.4 µM

Cc1ccc(C(C)(O)c2nc3ccccc3s2)c(C)c1 (stereo not given)
inactive: Potency [1] | Potency [14] | Potency [10] | Potency [11] | Potency [12] | Potency [17] | viability [15] 94% | Potency [13] | Potency [6]
